High-throughput results (PubChem BioAssay)
Rows were chosen to be rich in hits. Some 17% of all compounds tested hit in one or more screens of this group.
TDP1 cell noCPT: qHTS for Inhibitors of human tyrosyl-DNA phosphodiesterase 1 (TDP1): qHTS in cells in absence of CPT | DT40 Tdp1-/- hTDP1 cells, no CPT, ATP luminescence, 48 h | Potency, µM (series often up to 46.2 µM), hits mostly inhibitors | actives 15% (n = 420,000) | AID 686978, 2013; note: nearly all actives have a fitted effect of over 55% in size
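Cells were dispensed at 400 per well, compounds added by pin tool, plates incubated ≥48 hr at 37 °C, then CellTiter-Glo added for 30 min at room temperature before luminescence reading. Line: DT40 Tdp1-/- complemented with hTDP1; camptothecin omitted.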
ClpP mod: qHTS Assay for Activators of ClpP | actives 1.9% (n = 340,000) | Potency, µM (series often up to 57.5 µM) | ATP-dependent Clp protease proteolytic subunit (Bacillus subtilis (strain 168)), P80244 | purified B. subtilis ClpP, FRET peptide cleavage, 20 min; active = well fitted falling curve with a large enough effect; inconclusive = small, poorly fitted or top-dose-only effect; inactive = no such curve, though single readings can be large or run the other way; note: the source files actives as falling curves though it sought activators and does not explain the sign; nearly all actives have a fitted effect of over 65% in size
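ClpP 10 microg/mL final, pH 8 Tris/KCl buffer with BSA, glycerol, Tween-20; compound pinned in; FRET-FV substrate; RT 20 min; Ex320/Em430; ΔFRET vs ADEP 5.8 microM, DMSO, no enzyme.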
TDP1 block: qHTS Assay for Inhibitors of Tyrosyl-DNA Phosphodiesterase (TDP1); Tyrosyl-DNA phosphodiesterase 1 (Homo sapiens), Q9NUW8; recombinant TDP1, AlphaScreen DNA substrate cleavage; Potency, µM (highest dose often 130 µM), actives largely listed as inhibitors; actives 0.28% (n = 350,000); AID 485290, 2010; note: nearly all actives have a fitted effect of over 40% in size
Target sequence (Q9NUW8 whole entry, looked up): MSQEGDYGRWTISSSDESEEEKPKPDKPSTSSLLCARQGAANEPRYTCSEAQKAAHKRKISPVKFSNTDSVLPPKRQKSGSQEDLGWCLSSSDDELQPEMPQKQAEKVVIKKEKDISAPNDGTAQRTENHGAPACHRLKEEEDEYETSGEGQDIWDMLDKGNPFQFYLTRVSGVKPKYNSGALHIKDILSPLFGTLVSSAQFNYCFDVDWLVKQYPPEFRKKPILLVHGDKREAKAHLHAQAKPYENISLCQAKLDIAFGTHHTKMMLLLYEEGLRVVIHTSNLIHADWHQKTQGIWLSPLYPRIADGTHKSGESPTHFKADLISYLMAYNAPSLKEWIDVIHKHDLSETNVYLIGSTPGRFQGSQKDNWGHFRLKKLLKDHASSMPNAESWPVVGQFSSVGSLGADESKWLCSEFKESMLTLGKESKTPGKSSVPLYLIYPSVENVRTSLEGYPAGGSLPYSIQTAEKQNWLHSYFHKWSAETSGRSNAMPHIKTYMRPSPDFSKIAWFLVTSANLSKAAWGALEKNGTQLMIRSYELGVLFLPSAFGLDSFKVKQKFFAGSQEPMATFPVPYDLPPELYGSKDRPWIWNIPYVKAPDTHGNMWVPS
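AlphaScreen read-out: signal falls as enzyme removes the 3' tyrosine-FITC from a 5'-biotinylated DNA oligo (15 nM, 5 min, RT). Enzyme was E. coli-made recombinant Tdp1 at 1 nM, exposed to compound for 15 min beforehand; beads 10 ug/ml, 10 min.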
TDP1 cell CPT: qHTS for Inhibitors of human tyrosyl-DNA phosphodiesterase 1 (TDP1): qHTS in cells in presence of CPT | chicken DT40 Tdp1-/-;hTDP1 cells + 20 nM CPT, ATP luminescence, 48 h | Potency, µM (doses to about 46.2 µM), most hits filed as inhibitors | actives 12% (n = 420,000) | AID 686979, 2013; note: nearly all actives have a fitted effect of over 55% in size
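Chicken DT40 Tdp1-/- cells complemented with human TDP1, 400 cells/well, exposed to compounds plus 20 nM camptothecin for at least 48 h at 37 C; viability read as ATP content by CellTiter-Glo luminescence.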
Numbers stand for hits; - = inactive; ? = inconclusive; . = no result shown; [ ] = another dose, or the depositor's remark. Unless noted, calls come from the whole dose curve; as a rule, active = well fitted curve in the direction sought with a large enough effect; inconclusive = small, poorly fitted or top-dose-only effect, or another doubt; inactive = no such curve, though single readings can be large; an effect the other way counts as inactive or inconclusive.

SMILES	TDP1 cell noCPT	ClpP mod	TDP1 block	TDP1 cell CPT
Cc1ccc(CN2CCN(/N=C/C(Br)=C\c3ccccc3)CC2)cc1	4.11µM	.	-	?
C/C(=N\O)C(C)(C)Nc1ccccc1F	-	-	.	-
Cc1ccc(S(=O)(=O)N2CCC(C(=O)NCCCn3ccnc3)CC2)cc1	?	16µM	-	-
CCC(=O)c1cn(CC(=O)Nc2cccc(C)c2C)c2ccccc12	-	-	.	-
Cc1ccccc1-c1cc(Nc2ccc(F)cc2)ncn1	?	.	-	?
CN(C)C(=O)CCc1ccc2c3c([nH]c2c1)[C@]1(C)[C@@H](C(=O)N2CCCCC2)C[C@H](CC(=O)NC(C)(C)C)C(=O)N1CC3	?	-	-	?
Cc1ccc(-n2ncc3c(N4CCC5(CC4)OCCO5)ncnc32)c(C)c1	14.6µM	-	-	11.6µM
Cc1ccc(NC(=O)CSCC(=O)Nc2nnc(C)s2)cc1	-	28.2µM	.	-
CC1=C(C(=O)NCc2ccccc2C)C2(CCCCCC2)OC1=O	-	-	-	?
COc1ccc(Br)c(C(=O)Nc2cc3c(cc2N2CCCCC2)n(C)c(=O)c(=O)n3C)c1	8.2µM	?	-	23µM
COc1ccc(C(c2nnnn2Cc2ccccc2)N2CCN(C/C=C/c3ccccc3)CC2)cc1 (centres undefined)	14.6µM	-	.	?
O=C(CSc1nnc(-c2ccccc2F)n1C1CC1)N1CCCC1	-	-	.	-
COc1ccc(NC(=S)Nc2cccc3ccccc23)cc1OC	-	-	-	-
COc1ccc(-c2nc(C#N)c(N3CCCCC3)o2)cc1	-	-	.	-
COc1ccc(C(=O)Nc2cccc(-c3ccc(N4CCOCC4)nn3)c2)cc1OC	9.2µM	-	.	18µM
CCCCCn1c(=O)[nH]c2cc(C(=O)O)ccc2c1=O	-	22.4µM	-	-
CN1CCCC1=Nc1ccccc1	-	-	.	-
COc1cc(/C=C/CNC[C@H]2O[C@@H](n3cnc4c(N)ncnc43)[C@H](O)[C@@H]2O)ccc1O	13µM	-	.	-
COc1ccc(S(=O)(=O)N2CCN(C)CC2)cc1NC(=O)c1ccccc1	-	.	-	-
CC1=C(c2ccc(C)c(C)c2)S(=O)(=O)N=C1N1CCN(c2cccc(C(F)(F)F)c2)CC1	-	-	-	-
Cc1ccc(C(=O)C2CCN(C(=S)NCC3CCCO3)CC2)cc1 (centres undefined)	10µM	-	-	15µM
O=C(C[n+]1cccc2cc(Cl)ccc21)c1ccc(Br)cc1	?	-	.	?
CN(C)C(CNc1ncnc2sccc12)c1ccccc1 (centres undefined)	?	.	-	-
O=C1c2oc3ccc(Cl)cc3c(=O)c2C(c2ccccn2)N1CCCN1CCOCC1 (centres undefined)	29.1µM	-	-	23.1µM
O=C(Nc1ccc2oc(=O)ccc2c1)c1ccco1	-	28.2µM	-	-
SMILES	TDP1 cell noCPT	ClpP mod	TDP1 block	TDP1 cell CPT
CCNC(=O)C1(C)CCCN1C(=O)c1cnc2ccccc2n1 (centres undefined)	-	-	.	-
CCOc1ccc(C(=O)N2CC(=O)Nc3ccc(C)cc3C2c2ccc(F)cc2)cc1OCC (centres undefined)	?	-	-	?
COc1ccc(C(CCN2CCCCC2)c2c(OC)cc(OC)c3c(-c4ccccc4)cc(=O)oc23)cc1 (centres undefined)	?	-	-	21µM
CCCOc1ccc2oc(=O)c3c(c2c1)CCCN3C(=O)CN(C)Cc1ccccc1	20.6µM	?	-	?
Oc1ccc(CNc2ccccc2C(F)(F)F)c2cccnc12	.	.	-	.
CCN(CC)C(=S)SCC(=O)c1ccc(Br)cc1	23.1µM	-	-	-
O=C(c1ccc2c(=O)n(CCc3ccccc3)c(=O)[nH]c2c1)N1CCN(C(=O)c2ccco2)CC1	11.2µM	-	.	12.6µM
COc1ccccc1N1CCN(C(=O)c2c(-c3ccccc3Cl)noc2C)CC1	21µM	-	-	?
CC(O)(c1ccc(F)c(F)c1)c1nc(-c2ccc(S(C)(=O)=O)cc2)cs1 (centres undefined)	16µM	-	.	?
O=C(CSc1n[nH]c(=O)n1C1CC1)c1ccc2c(c1)OCCO2	?	-	-	-
O=C(Nc1ccc(C(=O)N2CCOCC2)cc1)c1cnn2c(C(F)F)cc(-c3ccccc3)nc12	5.8µM	.	-	?
CN(C(=O)c1nn(C)c2c1CS(=O)(=O)c1ccccc1-2)c1cccc(Cl)c1	?	-	-	-
O=C(CCCn1c(=O)[nH]c2cc(Cl)ccc2c1=O)NCCCN1CCN(c2ccc(F)cc2)CC1	21µM	-	-	16µM
CCOC(=O)CN1C(=O)S/C(=C/C=C/c2ccc(N(C)C)cc2)C1=O	?	.	-	-
COc1ccccc1-c1cc(C(=O)NC2CCN(C)CC2)c2ccc(Cl)c(C)c2n1	20.6µM	-	-	11.6µM
NC(=NCCc1ccccc1)c1cccc([N+](=O)[O-])c1	-	-	.	-
CC(/C=C/c1ccccc1)=N/NC(=O)c1nc2nc(C)cc(C)n2n1	?	-	.	-
Cc1c(Cl)cccc1NC(=O)CN1C(=O)COc2ccc(S(=O)(=O)Nc3ccccc3)cc21	?	-	-	?
CN1CCN(C(=O)C2=C[C@@H](c3csc4ccccc34)C[C@@H](OCc3ccc(CO)cc3)O2)CC1	18µM	-	-	21µM
COCCn1nnnc1C(c1ccccc1)N1CCN(Cc2ccc3c(c2)OCO3)CC1 (centres undefined)	?	-	-	-
CNc1nc(-c2cccs2)cc(C(F)(F)F)c1C#N	-	-	.	-
CN(C)C(=O)c1ccc(/C=C/c2ccnc3ccccc23)cc1	16µM	-	.	?
CCOc1ccc(C(=O)Nc2ccc3nc(Nc4cccc(C(F)(F)F)c4)cc(C)c3c2)cc1OCC	5.2µM	?	-	18µM
N=c1c(S(=O)(=O)c2ccccc2)cc2c(=O)n3ccccc3nc2n1C1CCCCC1	15µM	.	.	26µM
O=C(C[n+]1ccncc1Cl)c1ccc(F)cc1	-	-	.	-
COC(=O)c1c(SC)nc2ccccc2c1OCc1cc(C)ccc1C	?	-	-	-
O=C(CCN1C(=O)/C(=C/c2ccccc2)SC1=S)NNC(=O)c1cccnc1	?	-	-	-
